Screening results: PubChem, National Center for Advancing Translational Sciences (NCATS)
Hits are enriched below; roughly 2.4% of the tested compounds scored in any of these assays.
D2 PAM-1: potentiates the human D2 dopamine receptor allosterically | P14416 | DiscoveRx D2 beta-arrestin cells, luminescence, 90 min; 100% = 57 uM dopamine signal | potentiation, % (test concentration not listed) | hit rate 0.23% among 360,000 | AID 624464; in the data active = potentiation above about 50%
Target sequence (P14416 whole entry, looked up): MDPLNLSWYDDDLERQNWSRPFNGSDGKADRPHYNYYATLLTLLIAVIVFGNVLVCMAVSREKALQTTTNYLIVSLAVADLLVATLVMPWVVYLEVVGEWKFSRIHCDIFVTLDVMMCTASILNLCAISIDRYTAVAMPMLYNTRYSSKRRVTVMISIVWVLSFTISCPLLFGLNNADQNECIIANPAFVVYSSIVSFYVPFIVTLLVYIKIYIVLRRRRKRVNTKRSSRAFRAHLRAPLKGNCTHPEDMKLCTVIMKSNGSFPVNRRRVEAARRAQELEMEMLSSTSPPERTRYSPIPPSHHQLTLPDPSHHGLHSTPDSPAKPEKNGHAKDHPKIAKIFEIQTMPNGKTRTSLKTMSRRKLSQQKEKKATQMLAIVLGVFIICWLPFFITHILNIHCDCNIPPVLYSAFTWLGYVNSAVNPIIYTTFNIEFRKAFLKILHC
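PathHunter beta-arrestin assay in DiscoveRx D2 cells. Compounds were added with an EC20 of dopamine (50 nM final) for 90 min at 37 deg C. Luminescence was read 1 h after detection reagent, with 57 uM dopamine as the EC100 control.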
D2 PAM-2: positive allosteric modulators of human D2 dopamine receptor; hit rate 0.34% among 340,000; P14416; potentiation, % at 10 µM; AID 485347; HEK293 T-REx D2, calcium flux, EC20 dopamine potentiation;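 active = potentiation over 3 SD above the plate norm, cut at about 30% in these data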; also: 0% is about no effect
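Primary screen. Calcium kinetics in induced HEK293 T-REx D2 cells: compound pre-addition 180 s, EC20 dopamine, 180 s more.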
D2 ag-1: activates the human D2 dopamine receptor; hit rate 0.53% among 340,000; AID 485358; P14416; activation, % at 2 µM; HEK293 T-REx D2 cells, calcium flux agonist mode;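 active = activation over 3 SD above normal in the single-dose calcium agonist read, cut at about 30% in these data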; also: 0% is about no effect
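Calcium-flux readout, 1 cycle/sec over 180 s following compound pin transfer, in inducible HEK293 Trex D2 cells (force-coupled); dopamine controls included. Positive calcium responses during this window marked compounds as potential agonists.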
D2 antagonist: antagonists of human D2 dopamine receptor | HEK293 TREx D2 cells, calcium flux, dopamine EC80 | hit rate 2% among 340,000 | P14416 | inhibition, % at 10 µM; in the data active = inhibition above about 30%; inactive = below that, where a call was filed; also: 0% is about no effect
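Inhibition of EC80 dopamine-driven calcium flux, recorded kinetically, defines activity here; cells are a tetracycline-induced HEK293 T-REx line expressing force-coupled D2.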
D2 ag-2: agonists of human D2 dopamine receptor (beta-arrestin); AID 624465; activation, % (test concentration not listed); DiscoveRx PathHunter D2 beta-arrestin, luminescence, 90 min; 100% = 57 uM dopamine signal; hit rate 0.084% among 360,000; P14416; in the data active = activation above about 40%
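DiscoveRx PathHunter D2 beta-arrestin cells (2,100/well) attached overnight, then compound-stimulated 90 min at 37 C in HBSS/10 mM HEPES/0.1% Tween-20 buffer; beta-galactosidase complementation read by luminescence after 1 h at ambient temperature. Dopamine 57 uM final (EC100) as control.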
Starred values were filed as active, the others as inactive; . = no result given.

SMILES	D2 PAM-1	D2 PAM-2	D2 ag-1	D2 antagonist	D2 ag-2
O=C(Nc1ccccc1C(=O)N1CCCC1)c1ncoc1-c1cccc(Cl)c1	-1.2	3.4	-0.1	16.9	3.7
COc1ccc(CN2CCNC(=O)C2CC(=O)NC2CCCC2)c(OC)c1 (stereo unspecified)	-5.7	106.8*	-0.3	-26.9	-1.4
Cc1ccccc1C(=O)NC1CCN(Cc2ccccc2)CC1	-16.7	-21.1	-1.7	19.0	-1.1
CC(C)(C)c1ccc(-c2nc(S(=O)(=O)c3ccccc3)c(N3CCOCC3)o2)cc1	.	2.4	0.3	.	.
COc1ccc(NC(=O)CC2SC(=O)NC2=O)cc1 (stereo unspecified)	-17.6	36.5*	0.1	-12.2	-8.1
CCOc1ccc(N2CC(C(=O)N3CCCc4ccccc43)CC2=O)cc1 (stereo unspecified)	1.6	.	-2.5	55.8*	0.5
CC(=O)O/N=C/c1c(N2CCOCC2)n(C)c2ccccc12	62.2*	.	.	.	13.3
CC1CCN(CCOCCSc2ccc(Cl)cc2)CC1	-14.7	-31.4	-0.8	44.9*	-4.4
CCOC(=O)C(C)Nc1ncnc2onc(C)c12 (stereo unspecified)	.	.	0.9	.	.
Cc1ccc(S(=O)(=O)CCC(=O)O)cc1C	-4.8	-1.8	0.4	35.5*	2.1
Cc1ccc(Oc2nc3c(c(=O)n(Cc4ccccc4)c(=O)n3C)n2C)cc1C	.	10.8	-0.7	.	.
CCCN1C(=O)c2[nH]nc(-c3ccccc3O)c2C1c1ccc(OCc2ccccc2)c(OCC)c1 (stereo unspecified)	.	5.7	-1.3	.	.
O=C(Cn1c(=O)c2cc(Cl)ccc2n2nncc12)Nc1ccccc1	.	.	-0.1	.	.
CCCCSCCCNC(=O)CN1C(=O)COc2ccc(S(=O)(=O)N3CCCC3)cc21	.	-0.8	-0.3	.	.
CCOC(=O)CNC(c1ccccc1)c1cc(Br)ccc1NC(=O)CCN1CCOCC1 (stereo unspecified)	-21.4	-26.8	0.2	37.9*	-6.6
CC(NC(=O)Cc1ccc(F)cc1)C(c1cccs1)N1CCN(C)CC1 (stereo unspecified)	3.3	50.3*	0.1	-1.4	-0.8
COc1ccc(-c2oc3cccnc3c2/C=C/c2ccc(OC)c(OC)c2)cc1	8.8	-2.8	0.5	30.0*	-0.9
OC(COc1cccc2ccccc12)CN1CCCC1 (stereo unspecified)	-10.5	72.6*	0.4	-4.8	-1.1
Cc1cccc(N2CCN(S(=O)(=O)c3ccc4c(c3)NC(=O)CO4)CC2)c1C	-4.0	0.9	0.0	3.1	-2.9
C[C@H](NC(=O)N1CCn2c1nc1ccccc12)C(=O)NC1CC1	-7.2	-11.1	0.6	67.1*	-0.5
COc1ccccc1N1CCN(Cc2nc(N)nc(Nc3ccc(C)cc3)n2)CC1	-42.1	-37.5	25.6	89.2*	1.2
Cc1sc(NC(=O)CCC(=O)O)c(C(N)=O)c1-c1ccccc1	15.3	3.7	-0.3	47.5*	-0.4
Cc1cccc2c3c([nH]c12)CCN(C)C3	-23.7	-28.1	1.7	66.1*	-4.0
Cc1ccc(N(Cc2cccs2)C(=O)c2ccc(OC(C)C)cc2)cc1	.	11.8	-1.9	.	.
O=S(=O)(NC1=NCCCCC1)c1ccc(Cl)cc1	-4.3	2.1	2.9	-5.3	-1.6
SMILES	D2 PAM-1	D2 PAM-2	D2 ag-1	D2 antagonist	D2 ag-2
O=C(C[n+]1ccccc1)N/N=C/c1cccc(Cl)c1Cl	-7.3	8.5	1.0	-10.9	-6.5
CCOc1ccccc1NC(=O)NCc1ccccc1	-11.3	-21.0	-1.4	42.2*	-2.5
Cc1ccc(CNC(=O)c2ccc(Nc3nc4ccccc4n4nnnc34)cc2)cc1	.	-3.3	0.7	.	.
O=C(Cn1nc2n(c1=O)-c1ccccc1SC2)N/N=C/c1cccs1	-19.9	-20.6	-0.4	41.4*	-2.6
O=C(NCc1nc(-c2ccc(Cl)cc2)no1)c1ccco1	-0.7	12.4	0.1	34.1*	0.3
C=CCc1ccc(OCCCNC2CCCC2)c(OC)c1	-5.4	.	.	.	0.5
CCc1cccc(C)c1NC(=O)c1ccc(CN2CCc3ccccc3C2)cc1	-35.0	-27.0	-1.0	55.1*	-1.9
CCOC(CNC(=O)c1cc(C)nn1-c1ccccc1)OCC	-6.0	2.7	0.0	18.8	2.0
CCCCC(=O)Nc1ccc2oc(-c3cccnc3)nc2c1	13.1	-7.3	-0.9	4.9	-2.6
CCCc1cc(C(=O)Nc2cccc(Cl)c2)no1	-15.7	-24.3	0.8	33.1*	-6.1
CC1CCN(CCOc2cccc(Br)c2)CC1	-16.9	-28.1	29.0	97.8*	-2.3
O=C(COc1cc2oc(=O)c3c(c2cc1Cl)CCC3)NCCCN1CCCC1=O	-18.2	0.0	1.2	11.3	-1.7
Cc1cc(NC(=O)c2cc(-c3ccco3)on2)nn1Cc1ccc(Cl)cc1	-7.0	-19.0	32.0*	-4.0	-0.1
CC(C)Cc1nc(N2CCC(C(N)=O)CC2)c2nnn(Cc3ccccc3)c2n1	-10.2	.	.	.	-3.2
Nn1c(SCC(=O)Nc2ccc3c(c2)OCO3)nnc1C1CCCCC1	-0.2	7.1	-0.6	31.0*	-4.4
c1ccc(-c2ccccc2OCCCN2CCCC2)cc1	-16.2	-27.2	0.6	1.5	-1.5
Cc1cccc(NCc2ccc(N(C)C)cc2)n1	-6.2	32.7*	-0.5	-16.4	0.8
O=S1(=O)c2ccccc2N(Cc2ccccc2F)c2ccccc21	.	.	0.3	.	.
CCOc1ccc(-n2c(=O)c3c4c(sc3n(CC(=O)NC(C)CC)c2=O)CCCC4)cc1 (stereo unspecified)	.	-6.5	0.5	.	.
O=C(CC1NCCc2ccccc21)Nc1ccccc1 (stereo unspecified)	-19.9	-18.7	-0.1	-11.0	1.5
CCOC(=O)c1ccc(NC2=CC(=O)C(=O)c3ccccc32)cc1	111.8*	-6.2	-0.3	-7.8	9.8
Cc1cc(C)c(S(=O)(=O)Nc2ccc(-c3ccc(N4CCCCCC4)nn3)cc2)c(C)c1	.	3.3	-1.0	.	.
C=CCNC(=O)c1oc2ccc(S(=O)(=O)N3CCCCC3)cc2c1C	-4.6	-1.3	0.4	-4.9	-1.2
